Source: PubChem
RAD52 anneal inh – blocks human RAD52 DNA annealing. P43351. recombinant RAD52 DNA annealing, FRET fluorescence. inhibition, % at 18.7 µM. actives 0.46% (n = 360,000). AID 651710;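 active = every replicate showing at least 50% inhibition; inconclusive = mean inhibition at least 50% but not in every replicate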
Target sequence (P43351 whole entry, looked up): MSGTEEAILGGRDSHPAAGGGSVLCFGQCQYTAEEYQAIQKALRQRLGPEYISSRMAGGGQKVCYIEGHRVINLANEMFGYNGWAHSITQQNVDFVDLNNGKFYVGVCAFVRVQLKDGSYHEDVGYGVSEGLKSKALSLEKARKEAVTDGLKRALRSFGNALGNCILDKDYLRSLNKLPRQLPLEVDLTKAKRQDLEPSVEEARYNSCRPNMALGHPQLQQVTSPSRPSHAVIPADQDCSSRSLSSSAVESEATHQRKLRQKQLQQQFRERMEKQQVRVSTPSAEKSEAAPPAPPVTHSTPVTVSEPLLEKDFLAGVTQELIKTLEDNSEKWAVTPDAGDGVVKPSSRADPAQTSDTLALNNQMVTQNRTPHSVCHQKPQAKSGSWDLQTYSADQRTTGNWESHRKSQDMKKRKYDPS
ERAP1 HTS inh – blocks human ERAP1 aminopeptidase activity; AID 652197; actives 0.15% (n = 340,000); Q9NZ08; recombinant ERAP1, Leu-AMC fluorescence, 60 min; inhibition, % at 10.7 µM;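 active = mean replicate inhibition of at least 30%, or all replicates individually reaching that 30% level; inactive = mean below 30% and not every replicate reaching it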;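 also: 0% = neutral control wells and 100% = L-leucinethiol positive control wells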
DENV2 CPE rescue – DENV2-induced cell death inhibition. AID 651640. CPE inhibition, % at 9.99 µM. DENV2-infected cells, cytopathic effect rescue, plate reader. actives 1.7% (n = 350,000); in the data active = CPE inhibition above about 20%, passing the limit was not always enough; inconclusive = no clear call, values can overlap the other calls; tested in BHK-21 cells;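 also: 0% = median of neutral control wells and 100% = median of positive control wells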
FGF22 binding – shifts melting point of recombinant human FGF22. actives 1.5% (n = 340,000). activity (Tm shift, normalised), % at 9.99 µM. recombinant FGF22 thermal shift, SYPRO orange fluorescence; percent of sucrose octasulfate shift, DMSO zero. AID 651658;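 active = mean Tm shift, scaled 0 neutral to 100 positive control, at about 1.3% or above, every replicate too, limit read from the data; inconclusive = no clear call, values can overlap the other calls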
Target sequence (Q9HCT0 whole entry, looked up): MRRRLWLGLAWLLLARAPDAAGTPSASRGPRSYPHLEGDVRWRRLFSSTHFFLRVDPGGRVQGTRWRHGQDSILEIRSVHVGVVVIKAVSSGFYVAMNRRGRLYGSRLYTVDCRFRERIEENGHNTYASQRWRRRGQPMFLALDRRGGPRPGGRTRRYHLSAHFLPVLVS
MLL AF4-AF9 inh – MLL-AF4/AF9 protein interaction inhibition; AlphaScreen, biotin-AF4 peptide binding to FLAG-AF9; inhibition, % at 10 µM; actives 0.47% (n = 350,000); P42568;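 active = every replicate reaching a set inhibition limit, whatever the replicate mean, cut at about 25% in these data; inconclusive = mean inhibition reaches that limit but some replicates miss it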;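 also: 0% = plate neutral control median and 100% = total signal loss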
Numbers without * were called inactive; ? = inconclusive; . = no result shown. The list is not random: actives were taken first. Their share in the collection is about 4%.

SMILES | RAD52 anneal inh | ERAP1 HTS inh | DENV2 CPE rescue | FGF22 binding | MLL AF4-AF9 inh
CCOCCCn1c(=NC(=O)c2ccco2)c(C(=O)OCC)cc2c(=O)n3cccc(C)c3nc21 | 0 | 60* | -3 | 0 | 1
O=C(Nc1ccccc1F)N1[C@@H]2CNC[C@H]1C2c1ccc(-c2cccnc2)cc1 (stereo not given in full) | -7 | 2 | -5 | . | -4
NCCNC(=O)c1c(O)c2cccc3c2n(c1=O)CCC3 | 32 | 31* | 3 | 0 | 4
O=C(Nc1ccc(Br)cc1)Nc1ccccc1F | -10 | 0 | -4 | 0 | 0
CO[C@@H]1CN(C)C(=O)c2cc(NC(=O)c3ccccc3)ccc2OC[C@H](C)N(C(C)=O)C[C@@H]1C | 3 | -2 | 0 | 0 | 3
C[C@@H]1CN([C@H](C)CO)S(=O)(=O)c2ccc(C#Cc3ccccc3)cc2O[C@@H]1CN(C)CC1CC1 | 2 | -4 | 16 | 0 | 10
CCc1cc(-c2n[nH]c(C)c2-c2nc3ccccc3n2C)c(O)c(CN2CCN(C)CC2)c1O | 17 | 14 | -5 | 0 | 25*
C[C@H](CO)N1C[C@H](C)[C@H](CN(C)Cc2ccc(-c3ccccc3)cc2)Oc2ccc(NC(=O)C3CC3)cc2CC1=O | -9 | 0 | 5 | 0 | 8
O=C1NCCN1Cc1ccc(Cl)cc1 | -4 | -1 | 3 | 44* | -9
CC(OC(=O)c1cccc(Cl)c1)C(=O)NC1CCCCC1C (stereo not given) | -8 | -3 | 6 | 0 | 0
CCCCN(C)CCNC(=O)c1cc2c(-c3cccc(OC)c3)nn(C)c2s1 | 65* | 3 | -5 | 0 | 4
COc1ccc(-c2ccc3c(c2)[C@@H]2[C@@H](CCN2C(=O)C2CC2)[C@@H](CO)N3C)cc1 | 68* | 3 | -11 | -1 | 1
O=C(N[C@H]1CC[C@H](CCNS(=O)(=O)c2ccc(F)cc2)O[C@@H]1CO)C1CCCC1 | -24 | -1 | 32* | 0 | 0
CCOc1ccc(-c2nnc3ccc(SCC(=O)Nc4nc5ccccc5s4)nn23)cc1 | -8 | 2 | -3 | 6.6* | -1
CC1=C([C@H](O)c2ccccc2)[C@H](CO)n2c(=O)n(-c3ccccc3)c(=O)n2C1 | 2 | -2 | 2 | 0 | 0
Cc1ccc(S(=O)(=O)N[C@H]2CC[C@@H](CCn3cc(C4CCCC4)nn3)O[C@H]2CO)cc1 | 0 | -4 | 7 | . | 0
NC(=N\N=Cc1ccccc1)/C(N)=N/N=Cc1ccccc1 | -18 | 1 | -4 | 44* | -1
Cc1noc(C)c1NC(=O)Nc1ccc2c(c1)CC(=O)N([C@@H](C)CO)C[C@H](C)[C@H](CN(C)C)O2 | -8 | -3 | 21* | 0 | -2
CC(=O)c1ccc(N=C2SCCCN2C(=O)C2CCCC2)cc1 | -13 | 0 | -3 | 43* | 1
COCC(=O)Nc1ccc2c(c1)C(=O)N(C)C[C@H](OC)[C@H](C)CN(Cc1cccc(F)c1)[C@H](C)CO2 | -9 | -3 | 7 | 0 | 3
Cc1ccc(S(=O)(=O)N(C)C[C@@H]2Oc3c(NC(=O)c4nc5ccccc5s4)cccc3C(=O)N([C@@H](C)CO)C[C@H]2C)cc1 | 7 | -1 | -5 | 0 | -2
Cc1cccn2c(=O)c(C=O)c(N3CCN(c4ccccc4)CC3)nc12 | -26 | 4 | -8 | 43* | 3
COc1ccc(NC(=O)Nc2ccc3c(c2)C(=O)N([C@@H](C)CO)C[C@H](C)[C@H](CN(C)Cc2ccc4c(c2)OCO4)OCCCC[C@@H](C)O3)cc1 | -20 | 3 | -5 | 0 | 21
CCc1nnc(NS(=O)(=O)c2ccc(NC(=O)c3ccccc3O)cc2)s1 | -10 | 2 | -2 | 0 | 2
Cc1noc(C)c1NC(=O)Nc1ccc2c(c1)C(=O)N([C@@H](C)CO)C[C@@H](C)[C@@H](CN(C)C)OCCCC[C@@H](C)O2 | -3 | 2 | 84* | 0 | -1
SMILES | RAD52 anneal inh | ERAP1 HTS inh | DENV2 CPE rescue | FGF22 binding | MLL AF4-AF9 inh
CO[C@@H]1CN(C)C(=O)c2cc(NC(=O)C3CCC3)ccc2OC[C@H](C)N(Cc2cccnc2)C[C@@H]1C | 6 | 4 | -6 | 0 | -1
Cc1cc(/C=N/NC(=O)c2ccsc2)c(C)n1-c1cnccn1 | -9 | -3 | -8 | 44* | -1
COc1ccc(CNC(=O)C[C@@H]2C=C[C@@H](NC(=O)Nc3ccc4c(c3)OCO4)[C@@H](CO)O2)cc1 | -17 | -1 | ? | 0 | -3
O=C(NCC[C@@H]1CC[C@@H](NS(=O)(=O)c2cccc(F)c2)[C@@H](CO)O1)Nc1cc(F)ccc1F | 1 | 3 | 24* | 0 | 2
Cc1cccc(S(=O)(=O)N2C[C@@H](O)COC[C@H]3O[C@@H](CC(=O)N4CCN(C)CC4)CC[C@@H]32)c1 | 15 | 1 | -1 | -1 | -19
Cc1cc(C)cc(-n2c(C)cc(/C=N/NC(=O)c3ccncc3)c2C)c1 | -8 | 0 | 10 | 0 | 10
C[C@@H]1CN([C@@H](C)CO)C(=O)c2cc(NC(=O)c3ccccc3)ccc2O[C@@H](C)CCCCO[C@H]1CN(C)S(=O)(=O)c1cccs1 | . | . | -9 | 0 | .
Cc1cccc(NC(=S)NC(C)CCc2ccccc2)c1 (stereo not given) | -4 | 1 | 45* | 0 | -15
COCCNc1nc(Nc2ccccc2Cl)c2sccc2n1 | -4 | 2 | 38* | 0 | 0
NC(c1csc(NC(=O)Nc2cccc(Cl)c2)n1)C1CCCCC1 (stereo not given) | -122 | 8 | 112* | 0 | ?
COc1ccc(S(=O)(=O)N(C)C[C@@H]2Oc3ccc(NC(=O)CCCCCC(=O)Nc4ccccc4N)cc3C(=O)N([C@@H](C)CO)C[C@@H]2C)cc1 | 7 | 0 | 36* | 0 | -2
CCOc1ccc(NC(=O)c2ccc(NC(=S)NC3CC3)cc2)cc1 | -9 | -6 | . | 1.9* | 2
C[C@@H]1CN([C@@H](C)CO)C(=O)c2cccc(NC(=O)CCCCCC(=O)Nc3ccccc3N)c2O[C@H]1CN(C)S(=O)(=O)c1cn(C)cn1 | -7 | 3 | 2 | 0 | 2
C=CCc1cc(/C=C/c2nc(O)c([N+](=O)[O-])c(=O)[nH]2)cc(OC)c1O | -29 | 7 | 4 | 43* | -2
O=C(CCN1CCCCC1)N[C@@H]1CC[C@@H](CCNS(=O)(=O)c2ccc(F)cc2)O[C@H]1CO | 5 | 1 | -6 | 1 | 2
O=C1c2ccccc2C(=O)c2c1cccc2N(CCO)CCO | -52 | 1 | -2 | 0 | 28*
COCC(=O)N1CCCCN2[C@H](CO)[C@H](c3ccc(C#Cc4ccc(OC)cc4)cc3)[C@@H]2C1 | -14 | 3 | 39* | 1 | -7
COc1ccc(CCNC(=O)c2cnc3scc(C)n3c2=O)cc1OC | -4 | 4 | 75* | 0 | 0
CCCNC(=O)C1(C)CCCN(Cc2ccc(Cl)cc2)C1 (stereo not given) | -12 | -1 | 1 | 0 | 0
